{"source": "PubChem BioAssay (NCATS)", "key": {"CRL-7250": {"test_system": "CRL-7250", "test": "Cytotoxic Profiling of Annotated Libraries Using Quantitative High-Throughput Screening (AID 1296008); further: nearly all actives have a fitted effect of over 60% in size; further: potency means the concentration at half of the fitted maximal effect; on max response: on the % scale 0 is the no-effect control and ±100 the full control effect", "details": "Five cell lines viability, CellTiter-Glo ATP luminescence, 48-72 h; max response: active compounds read low", "method_in_brief": "(§1)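 Cells exposed to compounds for 48 or 72 hr at 37 degrees Celsius. Viability read as ATP-coupled luminescence with CellTiter-Glo after 10 min at room temperature.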"}, "HEK293": {"test_system": "HEK293", "test": "Cytotoxic Profiling of Annotated Libraries Using Quantitative High-Throughput Screening (AID 1296008)", "details": "Five cell lines viability, CellTiter-Glo ATP luminescence, 48-72 h; max response: active compounds read low", "method_in_brief": "as §1"}}, "note": "Results filed as inconclusive are left out. Unmarked numbers belong to inactive results. Calls of active or inactive are those of the source. The call rests on the fitted dose curve; in most records, active means well fitted inhibition curve with a large enough effect; inconclusive means small, poorly fitted or top-dose-only effect; inactive means flat fitted curve, though single readings scatter. Where a SMILES comes first, the peptide text is derived from it. [ ]: non-standard residue; d: D form. dPhe(4-Cl) = N[C@H](Cc1ccc(Cl)cc1)C(=O)O; d2Nal = N[C@H](Cc1ccc2ccccc2c1)C(=O)O; dCit = NC(=O)NCCC[C@@H](N)C(=O)O; d3Pal = N[C@H](Cc1cccnc1)C(=O)O", "data": [{"compound": "CC(=O)OC1C(OC(=O)c2ccccc2)C2C(C)(C)CC(=O)CC2(C)C23CCC(C)(C2)C(O)CC13", "note": "(centres undefined)", "values": [{"measurement": "max response", "setting": "CRL-7250", "result": -5.07, "unit": "%"}, {"measurement": "max response", "setting": "HEK293", "result": -15.7, "unit": "%"}]}, {"compound": "CC1C=CC2CCCCC2C1CCC1CC(O)CC(=O)O1", "note": "(centres undefined)", "values": [{"measurement": "max response", "setting": "CRL-7250", "result": -5.84, "unit": "%"}, {"measurement": "outcome", "setting": "HEK293", "result": "inactive"}]}, {"compound": "CC[C@H]1OC(=O)[C@](C)(F)C(=O)[C@H](C)[C@@H](O[C@@H]2O[C@H](C)C[C@H](N(C)C)[C@H]2O)[C@](C)(OC)C[C@@H](C)C(=O)[C@@H](C)[C@H]2N(CCCCn3cc(-c4cccc(N)c4)nn3)C(=O)O[C@]12C", "values": [{"measurement": "max response", "setting": "CRL-7250", "result": -0.28, "unit": "%"}, {"measurement": "Potency", "setting": "HEK293", "result": "1.46 µM (active)"}]}, {"compound": "O=C(O)c1cc(I)ccc1NC(=O)[C@H](Cc1ccccc1)NCc1ccccc1", "values": [{"measurement": "max response", "setting": "CRL-7250", "result": -2.69, "unit": "%"}, {"measurement": "max response", "setting": "HEK293", "result": -1.33, "unit": "%"}]}, {"compound": "COc1c2ccoc2cc2oc(CO[C@@H]3O[C@H](CO)[C@@H](O)[C@H](O)[C@H]3O)cc(=O)c12", "values": [{"measurement": "max response", "setting": "CRL-7250", "result": -0.0339, "unit": "%"}, {"measurement": "max response", "setting": "HEK293", "result": 1.44, "unit": "%"}]}, {"compound": "N[C@H]1Cc2ccccc2N(O)C1=O", "values": [{"measurement": "max response", "setting": "CRL-7250", "result": -6.2, "unit": "%"}, {"measurement": "Potency", "setting": "HEK293", "result": "25.9 µM (active)"}]}, {"compound": "CC(=O)N[C@H](Cc1ccc2ccccc2c1)C(=O)N[C@H](Cc1ccc(Cl)cc1)C(=O)N[C@H](Cc1cccnc1)C(=O)N[C@@H](CO)C(=O)N[C@@H](Cc1ccc(O)cc1)C(=O)N[C@H](CCCNC(N)=O)C(=O)N[C@@H](CC(C)C)C(=O)N[C@@H](CCCN=C(N)N)C(=O)N1CCC[C@H]1C(=O)N[C@H](C)C(N)=O", "note": "(Ac-[d2Nal][dPhe(4-Cl)][d3Pal]SY[dCit]LRP[dA]-NH2)", "values": [{"measurement": "max response", "setting": "CRL-7250", "result": -7.92, "unit": "%"}, {"measurement": "max response", "setting": "HEK293", "result": -0.834, "unit": "%"}]}, {"compound": "C[C@H]1CC(=O)Nc2cccc(-c3cnn(C(C)(C)C)c3)c2N1", "values": [{"measurement": "max response", "setting": "CRL-7250", "result": -2.99, "unit": "%"}, {"measurement": "max response", "setting": "HEK293", "result": 2.23, "unit": "%"}]}, {"compound": "FC(F)(F)c1ccc(Nc2nc(-c3c(C(F)(F)F)nc4ccccn34)cs2)cc1", "values": [{"measurement": "Potency", "setting": "CRL-7250", "result": "5.8 µM (active)"}, {"measurement": "Potency", "setting": "HEK293", "result": "0.326 µM (active)"}]}, {"compound": "CC1(C)CC[C@]2(C(=O)O)CC[C@]3(C)C(=CCC4[C@@]5(C)CC[C@H](O[C@@H]6O[C@H](C(=O)O)[C@@H](O[C@@H]7OC[C@@H](O)[C@H](O)[C@H]7O)[C@H](O)[C@H]6O)C(C)(C)C5CC[C@]43C)C2C1O", "note": "(some centres undefined)", "values": [{"measurement": "max response", "setting": "CRL-7250", "result": 4.1, "unit": "%"}, {"measurement": "max response", "setting": "HEK293", "result": 2.41, "unit": "%"}]}, {"compound": "CC1=CC(=O)CC2C1(O)CCC(C)C21CC(c2ccoc2)OC1=O", "note": "(centres undefined)", "values": [{"measurement": "max response", "setting": "CRL-7250", "result": -9.3, "unit": "%"}, {"measurement": "max response", "setting": "HEK293", "result": -14.1, "unit": "%"}]}, {"compound": "CN[C@H](CC(C)C)C(=O)N[C@H]1C(=O)N[C@@H](CC(N)=O)C(=O)N[C@H]2C(=O)N[C@H]3C(=O)N[C@H](C(=O)N[C@H](C(=O)O)c4cc(O)cc(O)c4-c4cc3ccc4O)[C@H](O[C@H]3C[C@](C)(N)[C@@H](O)[C@H](C)O3)c3ccc(c(Cl)c3)Oc3cc2cc(c3O[C@@H]2O[C@H](CO)[C@@H](O)[C@H](O)[C@H]2O[C@H]2C[C@](C)(NCc3ccc(-c4ccc(Cl)cc4)cc3)[C@@H](O)[C@H](C)O2)Oc2ccc(cc2Cl)[C@H]1O", "values": [{"measurement": "max response", "setting": "CRL-7250", "result": 0.406, "unit": "%"}, {"measurement": "max response", "setting": "HEK293", "result": -5.83, "unit": "%"}]}, {"compound": "Nc1ncnc2c1nc(N)n2[C@@H]1O[C@H](CO)[C@@H](O)[C@H]1O", "values": [{"measurement": "Potency", "setting": "CRL-7250", "result": "2.59 µM (active)"}, {"measurement": "Potency", "setting": "HEK293", "result": "1.64 µM (active)"}]}, {"compound": "CS(=O)(=O)NCC1CCC(Nc2nc3c(s2)CCSc2ccccc2-3)CC1", "note": "(centres undefined)", "values": [{"measurement": "max response", "setting": "CRL-7250", "result": -26.8, "unit": "%"}, {"measurement": "Potency", "setting": "HEK293", "result": "14.6 µM (active)"}]}, {"compound": "CCOCCOC(=O)/C=C/c1ccc(OC)cc1", "values": [{"measurement": "max response", "setting": "CRL-7250", "result": -7.76, "unit": "%"}, {"measurement": "outcome", "setting": "HEK293", "result": "inactive"}]}, {"compound": "C/C=C/c1ccc2oc(-c3ccc(O)c(OC)c3)c(C)c2c1", "values": [{"measurement": "max response", "setting": "CRL-7250", "result": -27.9, "unit": "%"}, {"measurement": "max response", "setting": "HEK293", "result": -4.11, "unit": "%"}]}, {"compound": "CN(C)C/C=C/C(=O)Nc1cc2c(Nc3ccc(F)c(Cl)c3)ncnc2cc1OC1CCOC1", "note": "(centres undefined)", "values": [{"measurement": "Potency", "setting": "CRL-7250", "result": "11.6 µM (active)"}, {"measurement": "Potency", "setting": "HEK293", "result": "5.8 µM (active)"}]}, {"compound": "CC(=O)c1ccc2c(c1)C(O)C(C(C)(C)O)O2", "note": "(centres undefined)", "values": [{"measurement": "max response", "setting": "CRL-7250", "result": -0.999, "unit": "%"}, {"measurement": "max response", "setting": "HEK293", "result": -3.07, "unit": "%"}]}, {"compound": "CN1CCN(Cc2ccc(-c3cnc4[nH]cc(-c5ccc6[nH]ccc6c5)c4c3)cc2)CC1", "values": [{"measurement": "Potency", "setting": "CRL-7250", "result": "10.3 µM (active)"}, {"measurement": "Potency", "setting": "HEK293", "result": "6.51 µM (active)"}]}, {"compound": "Cc1ccc(S(=O)(=O)c2ccc([N+](=O)[O-])o2)cc1", "values": [{"measurement": "Potency", "setting": "CRL-7250", "result": "5.8 µM (active)"}, {"measurement": "Potency", "setting": "HEK293", "result": "1.03 µM (active)"}]}, {"compound": "CCOc1cc(C(=O)N2CCC(N3CCN(C)CC3)CC2)ccc1Nc1ncc2c(n1)N(C1CCCC1)c1ccccc1C(=O)N2C", "values": [{"measurement": "Potency", "setting": "CRL-7250", "result": "10.3 µM (active)"}, {"measurement": "Potency", "setting": "HEK293", "result": "11.6 µM (active)"}]}, {"compound": "CC1CCC2(C(=O)O)CCC3(C)C(=CCC4C5(C)CCC(O)C(C)(CO)C5CCC43C)C2C1(C)O", "note": "(centres undefined)", "values": [{"measurement": "max response", "setting": "CRL-7250", "result": 0.977, "unit": "%"}, {"measurement": "max response", "setting": "HEK293", "result": -24.2, "unit": "%"}]}]}
